From PubChem BioAssay
The full list was thinned out, with hits kept by preference.
Glioma ERSR ind = inducers of ER stress response in human glioma cells. U87-MG GRP78 promoter luciferase reporter, 16 h. Potency, µM, for inactives: at the top dose activation, most hits filed as activators. actives 0.02% (n = 420,000). AID 602332; further: series mostly up to about 76 µM; % of control where 0% means no effect; nearly all actives have a fitted effect of over 35% in size
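ERSR induction read as luciferase luminescence (Bright-Glo, 10 min at room temperature) in stably transfected human U87-MG glioma cells exposed to compounds for 16 h, using GRP78 as sensor.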
Sfp inh = inhibitors of Bacillus subtilis Sfp phosphopantetheinyl transferase; Biochemical Sfp PPTase activity, qHTS; Potency, µM, for inactives: largest response in the series, negative = inhibition, actives largely listed as inhibitors; actives 3.5% (n = 310,000); AID 1490;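 further: the enzyme is Sfp with the accession as filed and its product quenches rhodamine fluorescence; 0% = enzyme reaction without inhibitor and -100% = no enzyme wells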
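Fluorescence-quenching assay with 15 nM Sfp, 5 uM rhodamine-CoA and 12.5 uM BHQ-2-labelled ybbR peptide in pH 7.6 Hepes/MgCl2 buffer. Enzyme was pre-incubated with compound for 15 min at room temperature. Rate was taken from the 30-min fluorescence change (525/598 nm).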
ALOX12 inh = blocks human arachidonate 12S-lipoxygenase; P18054; purified 12hLO, xylenol orange hydroperoxide absorbance; Potency, µM (doses to about 108 µM), for the others: at the highest dose activity change, negative = inhibition, hits mostly inhibitors; actives 1.1% (n = 580,000); AID 1671190; further: on the % scale 0 is the no-effect control and ±100 the full control effect
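Purified human 12hLO (150 nM final) in 25 mM Hepes, 0.01% Triton X-100, pH 7.0 was preincubated 15 min at room temperature with compound. Then 40 uM arachidonic acid was added, 30 min. Hydroperoxide was read by Fe-XO absorbance ratio 573/405 nm.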
G9a block = G9a (human) methyltransferase inhibition | Q96KQ7 | G9a H3K9 monomethylation, AlphaScreen, 2 h | Potency, µM (top dose mostly 102 µM), for inactives: at the top dose activity, negative = inhibition, most hits filed as inhibitors | actives 8.8% (n = 350,000) | AID 504332; further: on the % scale 0 is the no-effect control and ±100 the full control effect; nearly all actives have a fitted effect of over 75% in size
Target sequence (Q96KQ7 913-1193 limits assumed): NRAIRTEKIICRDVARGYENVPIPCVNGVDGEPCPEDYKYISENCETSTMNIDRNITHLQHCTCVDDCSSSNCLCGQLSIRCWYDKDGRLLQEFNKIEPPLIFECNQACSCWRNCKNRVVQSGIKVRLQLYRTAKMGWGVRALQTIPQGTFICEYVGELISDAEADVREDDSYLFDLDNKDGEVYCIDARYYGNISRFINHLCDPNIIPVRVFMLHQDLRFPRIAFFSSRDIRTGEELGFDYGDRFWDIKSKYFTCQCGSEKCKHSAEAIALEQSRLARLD
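AlphaScreen read-out: biotin-H3K9 peptide (500 nM) methylation by 20 nM enzyme with 20 uM SAM, 2 h at room temperature after 15 min compound preincubation; anti-monomethyl H3K9 antibody plus donor/acceptor beads, 10 min dark.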
VDR inhibitor = vitamin D3 receptor (human) inhibition. Potency, µM, for the others: max response, negative = inhibition, most hits filed as inhibitors. AID 504847. VDR-SRC2-3 peptide fluorescence polarization, 2 h. P11473. actives 0.93% (n = 400,000); further: on the % scale 0 is the no-effect control and ±100 the full control effect
Target sequence (P11473 whole entry, looked up): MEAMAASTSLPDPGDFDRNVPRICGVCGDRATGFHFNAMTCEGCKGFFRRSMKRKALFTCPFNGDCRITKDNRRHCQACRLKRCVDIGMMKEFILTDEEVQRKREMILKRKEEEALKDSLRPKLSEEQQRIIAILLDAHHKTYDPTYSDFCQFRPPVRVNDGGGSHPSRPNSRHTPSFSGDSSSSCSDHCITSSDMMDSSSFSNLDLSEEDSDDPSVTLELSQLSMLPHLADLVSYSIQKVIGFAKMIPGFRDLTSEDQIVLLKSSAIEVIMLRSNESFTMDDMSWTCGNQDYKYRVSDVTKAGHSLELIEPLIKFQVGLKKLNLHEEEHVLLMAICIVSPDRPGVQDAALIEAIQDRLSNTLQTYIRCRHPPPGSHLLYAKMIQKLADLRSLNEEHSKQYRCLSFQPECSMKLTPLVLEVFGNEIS
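VDR–SRC2-3 interaction, FP format. Cmpds 23 nl via pintool, brief spin, 2 h ambient incubation.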
* marks the source's active call; other numbers are inactive results; [ ] = another dose, or the depositor's remark. The call rests on the fitted dose curve; in most records, active means well fitted curve in the direction sought with a large enough effect; inconclusive means small, poorly fitted or top-dose-only effect, or another doubt; inactive means no such curve, though single readings can be large; an effect the other way counts as inactive or inconclusive. Potency means the concentration at half of the fitted maximal effect.

Screening O=C(CN1CCN(S(=O)(=O)Cc2ccccc2)CC1)Nc1cccc(F)c1 returned ALOX12 inh -16.4%.
`Cc1ccc(C)c2[nH]c(=O)c(C(c3nnnn3Cc3ccco3)N3CCc4ccccc4C3)cc12` (stereo unspecified) gave Glioma ERSR ind -2.5%, Sfp inh 20µM*, ALOX12 inh inconclusive, G9a block 31.6µM* and VDR inhibitor 18.5%.
`CCOC(=O)C1CCCN(Cc2nc3ccc([N+](=O)[O-])cc3c(=O)n2-c2ccc(OC)cc2OC)C1` (stereo unspecified) gave Glioma ERSR ind -6.3%, Sfp inh -3.3%, ALOX12 inh 0.1%, G9a block 39.8µM* and VDR inhibitor -22.2%.
For NC(=O)c1sc2nc3c(cc2c1N)CCCCCC3 the results were Glioma ERSR ind 1.8%, Sfp inh 31.6µM*, ALOX12 inh -27.7%, G9a block 50.1µM* and VDR inhibitor -6.1%.
For Clc1cccc(N2CCN(Cc3ccc(Br)o3)CC2)c1 the results were Glioma ERSR ind -3.8%, Sfp inh -27.3%, ALOX12 inh inconclusive, G9a block 6.31µM* and VDR inhibitor 0.7%.
`NCC(=O)N1Cc2ccccc2CC12CCCN(C(=O)c1ccccc1)C2` (stereo unspecified) gave ALOX12 inh 2.5%[6.33 µM].
CCOC(=O)c1cc(S(=O)(=O)N2CCN(c3ccc(F)cc3)CC2)[nH]n1 was read as Glioma ERSR ind -3.3%, ALOX12 inh -4.9%, G9a block 28.2µM* and VDR inhibitor 7.0%.
Screening S=c1[nH]nc(-c2cc3ccccc3o2)n1Cc1ccccc1 returned Glioma ERSR ind 9.2%, Sfp inh 1.9%, ALOX12 inh 44.7µM*, G9a block 1.12µM* and VDR inhibitor -11.5%.
COc1ccc(CNC(=O)c2ccc3c(c2)N(C(=O)c2ccc(F)cc2)CC3)cc1 was read as ALOX12 inh 9.7%.
For CS(=O)(=O)N1N=C(c2ccco2)CC1c1ccco1 (stereo unspecified) the results were Glioma ERSR ind -1.2%, Sfp inh -21.3%, ALOX12 inh inconclusive, G9a block 70.8µM* and VDR inhibitor -18.2%.
CC1CCN(C(=O)c2ccc(-c3ccccc3Cl)o2)CC1 was read as Glioma ERSR ind -1.5%, ALOX12 inh -5.3%, G9a block 39.8µM* and VDR inhibitor -23.1%.
Cc1cc(NC(=O)CSc2c(C)[nH]c3ccccc23)no1 was read as Glioma ERSR ind 0.6%, Sfp inh -6.6%, ALOX12 inh -10.9%, G9a block 50.1µM* and VDR inhibitor -13.2%.
`C#CC1c2ccccc2CCN1CC=C` (stereo unspecified) gave ALOX12 inh 11.2%.
CCn1c(SCC(=O)NCc2ccco2)nnc1-c1cccs1 was read as Glioma ERSR ind -0.9%, Sfp inh 14.1µM*, ALOX12 inh -10.3%, G9a block inconclusive and VDR inhibitor 0.8%.
For C=C(C)CNC(=S)Nc1sc2c(c1C(=O)OCC)CC(C)(C)OC2 the results were Glioma ERSR ind -5.6%, Sfp inh 39.8µM*, ALOX12 inh inconclusive, G9a block 14.1µM* and VDR inhibitor inconclusive.
`Cc1ccc(NC2CCCN(C(=O)CCN3CCCCO3)C2)cc1C` (stereo unspecified) gave Glioma ERSR ind -4.6%, Sfp inh 9.1%, ALOX12 inh 9.1%, G9a block 31.6µM* and VDR inhibitor 4.2%.
Screening CCOC(=O)c1cc(-c2ccc(OC)cc2)nc2c1c(C)nn2CCC(N)=S returned Glioma ERSR ind -2.6%, Sfp inh 8.3%, ALOX12 inh 39.8µM*, G9a block -48.8% and VDR inhibitor 11.7%.
`Cc1cc(NC(=O)NCC(c2cccs2)N2CCOCC2)no1` (stereo unspecified) gave ALOX12 inh 29.4%.
`COc1cccc(/C=C(\CC(=O)O)c2nc3ccccc3s2)c1` gave Glioma ERSR ind 1.4%, Sfp inh 4.1%, ALOX12 inh -17.3%, G9a block -7.8% and VDR inhibitor -15.6%.
For Oc1ccc(OCc2ccccc2)cc1 the results were Glioma ERSR ind 1.7%, Sfp inh 17.4%, ALOX12 inh inconclusive, G9a block 2.3%[21.5 µM] and VDR inhibitor -6.3%.
COc1cc(-c2nc3ccc(C)cn3c2Nc2ccc(Cl)cc2)ccc1O was read as Glioma ERSR ind -5.8%, ALOX12 inh inconclusive, G9a block inconclusive and VDR inhibitor -19.5%.
For C/C(=N\Nc1ccc(Cl)cc1)c1ccccn1 the results were Glioma ERSR ind 4.2%, Sfp inh -0.1%, ALOX12 inh inconclusive, G9a block 3.55µM* and VDR inhibitor -13.5%.
Screening CCN(C(=O)C(NS(=O)(=O)c1cccc2nsnc12)c1ccccc1)c1ccccc1 (stereo unspecified) returned Glioma ERSR ind -2.8%, ALOX12 inh inconclusive, G9a block 2.82µM* and VDR inhibitor -5.1%.
Screening O=C(NC1CCCCCC1)C(=S)N1CCCC1 returned Glioma ERSR ind -4.8%, Sfp inh 15.5%, ALOX12 inh 2.2% and VDR inhibitor -7.3%.
Screening CCOc1ccc(/C=c2\sc3nc(-c4ccco4)nn3c2=O)cc1OCC returned Glioma ERSR ind -5.0%, Sfp inh -7.8%, ALOX12 inh inconclusive, G9a block inconclusive and VDR inhibitor -15.1%.
For COC(=O)CC1Oc2cc3oc4c(c3cc2O1)C(=O)CC(C)(C)C4 (stereo unspecified) the results were Sfp inh -14.2%.
`COc1ccccc1Nc1ccc2c(O)cc(S(=O)(=O)O)cc2c1` gave Glioma ERSR ind -0.9%, ALOX12 inh 10µM* and VDR inhibitor inconclusive.
Screening COc1cccc(CC(=O)N2CCC3(CC2)N(C)C(=O)CS3(=O)=O)c1 returned ALOX12 inh 39.5%.
Cc1nnc(NC(=O)c2csc(NC3CCCC3)n2)s1 was read as ALOX12 inh 6.2%.
`CCCn1c(-n2nc(C)cc2C)nc2c1c(=O)n(CCN1CCOCC1)c(=O)n2C` gave ALOX12 inh -22.7%.
COc1cccc(NC(=O)C2C3C=CC4(O3)C2C(=O)N(CCCN2CCC(C)CC2)C4C(=O)NC2CCCCC2)c1 (stereo unspecified) was read as Glioma ERSR ind -4.0%, Sfp inh 20.9%, ALOX12 inh -14.1%, G9a block 44.7µM* and VDR inhibitor -28.1%.
CN(C)CCCN(C(=O)COc1ccc(Cl)cc1)c1nc2cc3c(cc2s1)OCO3 was read as Glioma ERSR ind -13.9%, Sfp inh -10.0%, ALOX12 inh inconclusive, G9a block 70.8µM* and VDR inhibitor -8.0%.
`Nc1nnc(SCC(=O)c2ccc([N+](=O)[O-])cc2)s1` gave Glioma ERSR ind 0.1%, Sfp inh 4.1%, ALOX12 inh -23.0%, G9a block inconclusive and VDR inhibitor 5.0%.
For Cc1cc(C)cc(C(=O)N2CCC(n3cnnc3-c3ccccc3)CC2)c1 the results were ALOX12 inh 26.3%.
COCCCN1C(=O)C2C(C(=O)Nc3cc(C)cc(C)c3)C3C=CC2(O3)C1C(=O)NC1CCCCC1 (stereo unspecified) was read as Glioma ERSR ind -5.1%, Sfp inh 39.8µM*, ALOX12 inh 0.1%, G9a block 89.1µM* and VDR inhibitor -0.9%.
